Among all 62,000 compounds or so, about 420 (0.68%) were called active.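 The calls were made as follows: active = inhibition above the mean of all tested compounds plus 3 SD (cut at about 43% in these data); inactive = the rest.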 The entries come from a sample that favours actives as a whole.
biological target: 5-hydroxytryptamine receptor 1A (Homo sapiens) (UniProt P08908); assay: blockade of serotonin HTR1A receptor – cell-based, CHO, Ga15 NFAT-bla reporter, primary screen (AID 612); conditions: CHO 5-HT1a Ga15 NFAT-bla reporter, antagonist mode; at 10 µM; active compounds read high;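 also: receptor stimulated by 5-CT agonist at 100 nM near EC80; beta-lactamase reporter measured by ratiometric fluorescence of a cleavable substrate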
Sequence (P08908 whole entry, looked up): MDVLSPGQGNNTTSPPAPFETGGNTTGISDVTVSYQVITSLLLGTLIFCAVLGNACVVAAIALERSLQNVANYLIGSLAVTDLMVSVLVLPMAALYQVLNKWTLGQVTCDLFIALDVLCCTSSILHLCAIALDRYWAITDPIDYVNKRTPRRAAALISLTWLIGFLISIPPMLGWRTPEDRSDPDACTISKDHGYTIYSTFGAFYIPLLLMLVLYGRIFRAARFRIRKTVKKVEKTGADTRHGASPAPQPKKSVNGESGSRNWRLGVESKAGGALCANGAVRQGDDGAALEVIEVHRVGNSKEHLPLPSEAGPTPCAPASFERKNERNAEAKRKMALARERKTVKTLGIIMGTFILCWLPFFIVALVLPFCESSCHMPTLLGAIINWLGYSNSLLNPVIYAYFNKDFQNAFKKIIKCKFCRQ

inhibition, active:
Nc1ccc(-c2nnc(-c3ccc(-c4ccccc4)cc3)o2)cc1 62.6%
CCN1CCN(c2c(Cl)cccc2NC(=O)c2ccc(Br)o2)CC1 63.5%
CCn1c(=O)cc(OCC(=O)NCCCN2CCN(c3cccc(Cl)c3)CC2)c2ccccc21 50.4%
COc1ccc(OC)c(C(c2nnnn2C(C)(C)C)N2CCc3ccccc3C2)c1 (configuration not stated) 48.2%
CC(=O)c1ccc(Oc2cc(C)nc(-n3nc(C)cc3C)n2)cc1 45.2%
c1csc(CN2CCN(Cc3cccs3)C2c2cccs2)c1 78.7%
COc1ccc(CCN2C(=O)c3[nH]nc(-c4ccccc4O)c3C2c2ccc(C)cc2)cc1OC (configuration not stated) 54.6%

inhibition, inactive:
Cc1oc2nc(SCC(=O)NCc3cccnc3)nc(N)c2c1C 5.1%
Cc1ccc(NC(=O)Cn2nc(C)c3ccccc3c2=O)c(C)c1 2.8%
Cc1ccc(Oc2ccc(N)cc2)cc1 11.4%
CN1C(=O)CC(N2CCN(c3ccccn3)CC2)C1=O (configuration not stated) -2.2%
O=C(O)CCN1C(=O)CC2(CCCCC2)C1=O 6.3%
O=C(CSc1nnc(Cn2cnc3ccccc32)o1)c1ccccc1 -8.1%
CCCc1nc(SCC(=O)Nc2ccccc2OC)c2c(=O)n(C)c(=O)n(C)c2n1 10.8%
COCCOC(=O)C1=C(C)NC(=O)CC1c1cc2c(cc1Br)OCO2 (configuration not stated) 3.2%
CN1CCN(CC(=O)C23CC4CC(CC(C4)C2)C3)CC1 4.4%
COc1ccc(-c2ccc(Nc3ccc(S(=O)(=O)N4CCCC4)cc3)nn2)cc1OC -0.9%
COc1ccc(N2CCN(C3CC(=O)N(c4ccc5c(c4)OCCO5)C3=O)CC2)cc1 (configuration not stated) -12.3%
Cc1ccc(C(=O)NC2CCN(C(=O)N3CCOCC3)CC2)cc1 -11.8%
O=C(c1cc(-c2cccc(O)c2)on1)N1CCc2ccccc2C1 -4.3%
CN1C(=O)c2ccccc2C(C(=O)NCCCN2CCCC2)C1c1c[nH]c2ccccc12 (configuration not stated) -6.4%
Cc1cnc(NC(=O)CSc2nnc(-c3ccc(Cl)cc3Cl)n2N)s1 -1.4%
Cc1ccccc1Nc1nc(N)nc(CN2CCN(c3ccccn3)CC2)n1 2%
CCSC1(SCC)N=C(N)C2(C#N)C(c3ccccc3)NC(C)=CC12C#N (configuration not stated) 1.4%
O=C(CN1CCOCC1)Nc1c(-c2ccccc2)c2cc(Br)ccc2[nH]c1=O -10.8%
CCOC(=O)c1cnc(-n2nc(C)cc2C)nc1Nc1cccc(C(C)=O)c1 12.1%
COc1ccc(O)c(C=Nc2cc(C)on2)c1 4.6%
COCCOC(=O)C1=C(C)N=c2s/c(=C\c3cccs3)c(=O)n2C1c1cccs1 (configuration not stated) 6.2%
COc1cc2c(cc1OC)C(c1ccc(C)o1)CC(=O)N2 (configuration not stated) 30.2%
COc1nc(NCc2ccc(Cl)cc2)nc(OC)n1 -1.3%
COc1ccc(NC(C)=O)cc1NC(=O)CN1CCN(c2ccccn2)CC1 -0.2%
CCN(Cc1ccccc1)C(=O)CSc1nc(C)cc2c1C(=O)OC2 -9%
c1ccc(-n2ncc3c2ncn2c(C4CCCCC4)nnc32)cc1 -3.1%
CC(C)c1ccc(-c2nn[nH]n2)cc1 -0.6%
COc1ccc(C(=O)N2CCC(C(=O)Nc3cccc(C)c3)CC2)cc1OC -2.1%
O=C(Nc1cc(C(F)(F)F)ccc1Cl)c1cc(C2CC2)on1 2.5%
O=C(CN1CCOc2ccccc21)N1CCC(Cc2ccccc2)CC1 4.5%
COc1ccccc1-c1nc(C(F)(F)F)c(OC)o1 3.7%
COc1ccc(OC)c(S(=O)(=O)N(C)CC(=O)N2CCN(c3ccccc3)CC2)c1 -11.1%
CCCC(=O)NC(C)C(c1cccs1)N1CCN(c2ccccc2)CC1 (configuration not stated) 16.9%
O=C(Nn1cc(C(=O)N2CCN(c3ccccc3F)CC2)c2ccccc2c1=O)c1cnccn1 0.3%
COc1ccc2c(c1)CCc1c(C(=O)N3CCc4ccccc4C3)noc1-2 -3.2%
O=C(CSc1nnc2ccccn12)c1ccccc1 3.3%
Fc1ccc2nc(Nc3nc4c(s3)CCCC4)sc2c1 16.8%
CCOC(=O)C1(Cc2ccc(O)cc2)NC(c2ccccc2F)C2C(=O)N(C)C(=O)C21 (configuration not stated) 6.2%
CC1=C(C(=O)OC2CCCCC2)C(c2cccnc2)n2ncnc2N1 (configuration not stated) -5%
CN=C1SC(C(=O)O)CC(=O)N1C (configuration not stated) 3.6%
CCOc1ccccc1C1NC(=O)NC(C)=C1C(=O)OCc1ccco1 (configuration not stated) -4.6%
O=C(CSc1nnc(-c2cnccn2)n1Cc1ccco1)c1ccc(Cl)c(Cl)c1 9.1%
Cc1ccc(C(c2nnnn2C(C)(C)C)N2CCc3ccccc3C2)cc1 (configuration not stated) -4.5%
CCOc1ccc(N(CC(=O)NCc2ccc(OC)cc2)S(=O)(=O)c2c(C)noc2C)cc1 3.7%
O=C(Nc1ccc(-c2nnc(-c3ccccc3)o2)cc1)c1ccc(Br)o1 -16.4%
COc1ccccc1-n1cnc2cc(C(=O)NCC3CCCO3)ccc21 (configuration not stated) 10.8%
Cn1c(C(=O)NCCc2ccsc2)cc2c(=O)n(C)c3ccccc3c21 -3.6%
CN(C)/C=C1\C=C(c2ccccc2)OC1=O -8.2%
O=C(CC(NS(=O)(=O)c1ccc(Cl)cc1)c1ccco1)NC1CCCC1 (configuration not stated) 7.3%
S=C1SCN(CCN2CCOCC2)CN1Cc1ccccc1 -2.1%
O=C(Nc1nnc(-c2ccc(Cl)cc2)o1)c1ccccc1Br 8.9%
COc1cc(C2C(C(=O)c3ccc(C)o3)=C(O)C(=O)N2CCc2ccccc2)ccc1O (configuration not stated) -1.1%
CCCC(=O)Nc1c(O)c2ccccc2[nH]c1=O 0.3%
CC(C)COC(=O)c1ccc(NC(=O)C2C3C=CC(C3)C2C(=O)O)cc1 (configuration not stated) 4.8%
Cc1c(C(=O)NCCN2CCOCC2)sc2nc(-c3ccc(F)cc3)cn12 -8%
Cc1cc(C(=O)OCC(=O)c2c(N)n(C)c(=O)n(C)c2=O)c(C)o1 -7.9%
O=c1cc(CSc2ccc(Cl)cc2)nc(N2CCOCC2)[nH]1 -13.7%
Cc1cccc2nc(CNc3ccc(F)cc3)cn12 -11.2%
Cc1ccc(C2(c3ccc(C)cc3)NC(=O)N(Cc3c(C)noc3C)C2=O)cc1 1.9%
CCOC(=O)N1CCC(Nc2c(NCCN3CCN(c4cccc(Cl)c4)CC3)c(=O)c2=O)CC1 1.9%
CCOc1cc(-c2noc(CCC(=O)N3CCOCC3)n2)ccc1OC -10.7%
Cc1cc(NC(=O)CCC(=O)N(c2cccc(F)c2)C(C(=O)NC2CCCC2)c2ccncc2)no1 (configuration not stated) -3.5%
CCOc1ccc(Cn2nnc(C(=O)NCc3ccccc3)c2N)cc1 10.3%
Cc1ccc(N2C(=O)CC(NCc3ccc4c(c3)OCO4)C2=O)cc1Cl (configuration not stated) -4.3%
CCC(C)NC(=O)N[C@@H](CCSC)C(=O)O (some centres not stated) -11.6%
CCCC(=O)Nc1ccc(Cl)c(NC(=O)c2ccc(Br)o2)c1 -5.8%
O=S(=O)(Nc1ccccc1N1CCOCC1)c1ccc(Cl)s1 4.3%
O=C(Nc1nsc(-c2ccccc2)n1)c1ccncc1 -6.7%
CC(c1cccnc1)N(CCN(C)C)C(=O)Nc1ccc(Cl)c(Cl)c1 (configuration not stated) 3.9%
CCOc1ccc(-c2cn(S(=O)(=O)c3cccc4nsnc34)nc2N)cc1 11.8%
N#Cc1ccc(COC(=O)Cn2nnc(-c3ccccc3)n2)cc1 7.6%
O=C(OCC(O)C(O)COC(=O)c1ccccc1)c1ccccc1 (configuration not stated) -11.9%
COc1ccc(CCN(C)CCN2C(=O)c3ccccc3C2=O)cc1OC -14.2%
COc1ccc(NC(=O)c2cccc(NC(=O)c3ccco3)c2)c(OC)c1 5.2%
C/C(=C\C(=O)c1ccc(Br)cc1)N1CCCCC1 0.5%
C=CCn1c(SCn2nnc3ccccc3c2=O)nnc1-c1ccc(Cl)cc1 -2.8%
CCN1CCN(Cc2nc3c(c(=O)n(C)c(=O)n3C)n2CC(=O)c2ccccc2)CC1 4.5%
O=C(COc1ccc(S(=O)(=O)NCCc2ccccc2)cc1)N1CCCC1 -0.2%
COC(=O)N1CN(C(=O)OC)CN(C(=O)OC)C1 -7%
CCOCCCN1C(=O)CN(C2CCCCC2)C(=O)C1c1ccc(OCC)c(OC)c1 (configuration not stated) 4.5%
Cc1cc2c(=O)n(C)c(SCC(=O)c3cc4ccccc4o3)nc2s1 -6.7%
O=C(NC1=NCCS1)c1ccc(Cl)s1 10.2%
CN(C)CCCn1c(N)c(C#N)c2nc(C#N)c(C#N)nc21 -28.3%
CCOc1cc(/C=N/n2cnnc2)c(Br)cc1O -8.1%
COc1cc(Cl)c(S(=O)(=O)n2cnc(C)c2)cc1Cl -7.5%
COc1ccc(CCN(C)C(=O)C2CCCN(Cc3ccc(OC)c(OC)c3)C2)cc1OC (configuration not stated) 14.7%
CC1(C)C(=O)C2(CCCCC2)C(=O)OC1c1cccs1 (configuration not stated) -2.8%
O=C(CCn1c(=O)[nH]c2ccccc2c1=O)NCCCN1CCN(c2cccc(Cl)c2)CC1 37.1%
Cc1ccc(C(=O)Nc2nnc(-c3cccs3)s2)cc1C -13.8%
COc1ccc2[nH]c3c(=O)n(Cc4ccco4)cnc3c2c1 6%

From PubChem BioAssay AID612 (The Scripps Research Institute Molecular Screening Center, 2007)
